High-throughput results (PubChem)
Peg3 prom inh = Peg3 promoter-driven luciferase inhibitors, primary screen, cell-based, HeLa, luciferase luminescence. hit rate 1.7% among 360,000. inhibition, % at 20 µM. HeLa PEG-Prom luciferase reporter, overnight. AID 588405, 2011;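 active = inhibition of at least 50% at 20 µM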
Shn3 inh set2 = reduction of Shn3 3'UTR firefly luciferase signal, primary screen, Schnurri-3 inhibitor project, cell-based, Clone20 osteoblasts, set 2; AID 588674, 2011; Clone20 osteoblast Shn3 3'UTR firefly luciferase, 24 h; hit rate 0.52% among 360,000; inhibition, % at 12.5 µM;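 active = mean inhibition of at least 75% with every replicate also reaching 75%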
KKLEB cytotox = cytotoxicity in KKLEB CF airway cells, primary screen, cytotoxicity control for CF NF-kB inhibitor project, cell-based, uHTS, fluorescence assay plates. KKLEB CF airway cells viability, ATPlite luminescence, overnight; stronger effect = lower value; cells stimulated with P. aeruginosa culture filtrate. activity change (cytotoxicity), % at 5 µM. hit rate 0.36% among 360,000;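 active = corrected activity change at or below -50% at 5 µM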
HIF-2a inh = HIF-2a reporter inhibitors, primary screen, luminescence, 786-0 RCC cells | 786-0 RCC cells HIF-2a reporter, luciferase luminescence, overnight | hit rate 0.72% among 360,000 | inhibition, % at 18.8 µM | AID 624352, 2012;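 active = inhibition of the luminescence signal of 40% or more relative to plate controls, in a single-dose primary screen at 18.75 µM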
TRPM1 prom inh = inhibitors of MITF-dependent TRPM1 promoter reporter, primary screen, cell-based, SK-MEL-5, single point, luciferase | hit rate 0.83% among 330,000 | SK-MEL-5 TRPM1 promoter luciferase, 24 h | inhibition, % at 12.5 µM;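 active = mean inhibition across replicates of 60% or more, whatever share of single replicates reaches that level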
CF NFkB inh = inhibitors of PAF-induced NF-kB signaling, primary screen, cell-based, GFP fluorescence, uHTS; KKLEB NF-kB-GFP reporter, GFP fluorescence overnight; AID 588850, 2011; inhibition, % at 5 µM; hit rate 0.86% among 360,000;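 active = at least 50% inhibition at 5 µM, scaled per plate between neutral and stimulator controls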;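 also: PAF is a Pseudomonas aeruginosa culture filtrate used as stimulus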
Of the large screens only hits and unclear results are named; the others gave an inactive call. This is a sample that favours compounds with a hit; in the whole collection about 2.7% have one here.

CC(=O)c1ccc(N2CCN(S(=O)(=O)c3ccc4c(c3)CC(C)N4C(=O)C3CC3)CC2)cc1 (stereo unspecified)	Shn3 inh set2 88
O=C(CCCN1C(=O)/C(=C/c2ccccc2Cl)SC1=S)N1CCCC1	HIF-2a inh 59.5
O=C(N/N=C/c1ccc([N+](=O)[O-])o1)c1cc2c(ccc3ccccc32)o1	Peg3 prom inh 54, TRPM1 prom inh inconclusive
Cc1ccc(S(=O)(=O)N(C)c2ccc(OC(C)C(=O)N(C)c3ccccc3)cc2)cc1 (stereo unspecified)	none
N=c1n(CCN2CCCC2)c2ccccc2n1CC(O)c1ccco1 (stereo unspecified)	none
C=CC(=O)N=c1sc2ccccc2n1-c1ccccc1	Peg3 prom inh 97.7, CF NFkB inh 56.8
CN(C)S(=O)(=O)c1cccc(NC(=S)N/N=C/c2cccc(O)c2)c1	none
CCOC(=O)c1ccccc1NC(=O)COc1ccccc1	Peg3 prom inh 68
CCCS(=O)(=O)c1nnnn1-c1cccc(OC)c1	Peg3 prom inh 102, Shn3 inh set2 99, TRPM1 prom inh 70, CF NFkB inh 90
CCN(CC)C(=O)c1cccc(-c2csc(C(NC(C)=O)c3cccc(OC)c3)n2)c1 (stereo unspecified)	none (no result: TRPM1 prom inh)
CCc1nc2ccc(C(=O)N(C)CCN(C)C)cn2c1N(CC)C(=O)NCCc1ccccc1	none (no result: TRPM1 prom inh)
COc1cc(NC(=O)c2cc3c(C)nc4ccccc4c3o2)cc(OC)c1OC	Peg3 prom inh 56
C[n+]1ccc(/C=C/c2ccccc2O)c2ccccc21	none
O=[N+]([O-])c1cc(-c2nc(-c3ccncc3)no2)cc([N+](=O)[O-])c1	none
CC1(C)OC(=O)C2=C(C[C@@H](C3CCCC3)O[C@H]2c2ccc(Cl)cc2)O1	none (no result: Peg3 prom inh, Shn3 inh set2, KKLEB cytotox, TRPM1 prom inh, CF NFkB inh)
CCN(CC)CCNc1ncnc2c1sc1nc(N3CCCC3)c3c(c12)CC(C)(C)OC3	Peg3 prom inh 79
O=C(O)c1ccccc1NC(c1ccccc1)c1ccc2cccnc2c1O (stereo unspecified)	none
Cc1nnnn1/C(=C\c1ccccc1)C(=O)OCC(=O)N(C)C1CCS(=O)(=O)C1 (stereo unspecified)	none
COc1ccc(CN2C[C@@H](CO)O[C@@H](n3cnc4c(NCc5ccco5)ncnc43)C2)cc1	none (no result: TRPM1 prom inh)
CC(C)(C)OC(=O)C[C@@H]1C/C=C\C[C@H](CC(=O)N(CCO)Cc2ccccc2)C(=O)NC[C@@H](c2ccccc2)OC1=O	none
C=CCn1c(C)cc(C2=NNC(=NC(C)(C)C)SC2)c1C	HIF-2a inh 48.5, TRPM1 prom inh 79.2
O=C(Nc1cc(Cl)ccc1-n1cncn1)c1ccc([N+](=O)[O-])s1	TRPM1 prom inh 62
Cc1ccc(NC(=O)Cn2c(O)c(N=NC(N)=S)c3ccccc32)cc1	HIF-2a inh 47
C[C@]12CCC3C(CC[C@H]4CCCC[C@]34C)C1CC[C@@]2(O)CNCCO (stereo partly specified)	Peg3 prom inh 91
C[C@H](CO)N1C[C@H](C)[C@@H](CN(C)C(=O)CCC(F)(F)F)OCc2cnnn2CCCC1=O	none (no result: TRPM1 prom inh)
COc1ccc(C(=O)Nc2ccc(N3CCN(C(=O)C(C)C)CC3)cc2)cc1[N+](=O)[O-]	none
CCCCN(C=O)c1c(CC)nc2ccc(C(=O)NCCc3c[nH]c4ccccc34)cn12	none (no result: TRPM1 prom inh)
NC(c1csc(NC(=O)Nc2ccc(OC(F)(F)F)cc2)n1)C1CCCCC1 (stereo unspecified)	Peg3 prom inh 100, KKLEB cytotox -65, CF NFkB inh 69 (no result: TRPM1 prom inh)
CCc1nc2c(OCCc3cccc(OC)c3)cccn2c1N(C=O)Cc1ccccc1	none (no result: TRPM1 prom inh)
CC(=O)Oc1ccc(C(=O)O)cc1OC(C)=O	none
COc1ccc(CNC(=O)c2cc3c(C)nc4ccccc4c3o2)c(OC)c1	Shn3 inh set2 90 (no result: TRPM1 prom inh)
Cc1ccc(NC(=O)c2cc(N3C(=O)C=CC3=O)ccc2Cl)cc1C	Peg3 prom inh 80
COc1ccccc1/C=C1\SC(=S)N(CCC(=O)N2CCN(C)CC2)C1=O	none
Cc1ccc(C(=O)NCCN2CCC(n3c(=O)[nH]c4ccccc43)CC2)cc1	none (no result: Peg3 prom inh, Shn3 inh set2, KKLEB cytotox, TRPM1 prom inh, CF NFkB inh)
CC(N)c1csc(NC(=O)Nc2cccc(C(F)(F)F)c2)n1 (stereo unspecified)	Peg3 prom inh 78 (no result: TRPM1 prom inh)
CC(C)(C)c1ccccc1NC(=O)Nc1nc(C(N)Cc2ccc(F)cc2)cs1 (stereo unspecified)	Peg3 prom inh 98 (no result: TRPM1 prom inh)
Cc1ccc(/C=C2\SC(=S)N(CCCC(=O)Nc3ccccc3C(=O)O)C2=O)cc1	HIF-2a inh 87
Cc1cc(=O)oc2cc(O)cc(O)c12	none
Cc1ccc(/C=C2\SC(=S)N(CCCC(=O)Nc3nccs3)C2=O)cc1	HIF-2a inh 48
Nc1nc2n[nH]nc2c(=O)[nH]1	TRPM1 prom inh 65
CCOC(=O)C1(C)CCCN1C(=O)c1cccc2ccccc12 (stereo unspecified)	none (no result: TRPM1 prom inh)
C[C@@H]1CN([C@@H](C)CO)C(=O)c2cc(Br)cnc2O[C@@H]1CN(C)Cc1cncnc1	none (no result: TRPM1 prom inh)
CCOC(=O)COc1ccccc1/C=C\[N+](=O)[O-]	Peg3 prom inh 110, Shn3 inh set2 97, HIF-2a inh 92, TRPM1 prom inh 97, CF NFkB inh 81
O=C(Nc1ccc2nc(-c3ccccc3)[nH]c2c1)c1ccco1	none
COc1ccc(C=C2CCC3C(=O)CCCC3(C)C2=O)cc1 (stereo unspecified)	none (no result: TRPM1 prom inh)
Cc1ccc(COc2cccc(/C=N/NC(=O)c3nnn(-c4nonc4N)c3C)c2)cc1	Peg3 prom inh 77, CF NFkB inh 59
O=C1NC[C@H](c2ccccc2)OC(=O)[C@@H](Cc2ccc(F)cc2)C/C=C\C[C@H]1CC(=O)N(CCO)Cc1ccccc1	Peg3 prom inh 68.3, KKLEB cytotox -53.1, CF NFkB inh 84.4
O=C(CCCN1C(=O)/C(=C\c2cccs2)SC1=S)Nc1ccc(O)cc1C(=O)O	Peg3 prom inh 53
CC(C)c1ccc(NC(=O)Nc2nc(C(N)c3ccccc3)cs2)cc1 (stereo unspecified)	Peg3 prom inh 109.7, Shn3 inh set2 92.8 (no result: TRPM1 prom inh)
Cc1ccc(S(=O)(=O)Cc2ccc(C(=O)OCc3ccccc3)cc2)cc1	none
COc1ccc(NC(=O)CSc2nnc3n2CCCCC3)cc1OC	none (no result: TRPM1 prom inh)
COc1ccc(Oc2nc3c(c(=O)n(C)c(=O)n3C)n2C)cc1	none
Cc1ncc(CO)c2c1Oc1nc(-c3ccccc3)nc(SCC(=O)N3CCOCC3)c1C2	Peg3 prom inh 80
